Consider 45 molecules from PubChem BioAssay AID504444 (National Center for Advancing Translational Sciences (NCATS), 2011).

The structures appear in SMILES notation. In all, about 360,000 compounds went through this assay and about 7,500 (2.1%) were called active. Roughly 20% stayed inconclusive and do not appear here. For the sample, actives were picked, then their nearest neighbours and some compounds at random. A number with no mark means an inactive call. Calls come from the whole dose curve; as a rule, active = well fitted inhibition curve with a large enough effect; inconclusive = small, poorly fitted or top-dose-only effect, or effect the other way; inactive = flat fitted curve, though single readings scatter.
% is set by controls: 0 for no effect and ±100 for the full control effect; potency is the fitted concentration of half-maximal effect.

This assay is described as follows: Nrf2 qHTS screen for inhibitors. Note: nearly all actives have a fitted effect of over 60% in size. Particulars: A549 ARE-Fluc reporter, luciferase luminescence, 18-24 h; series mostly up to 46 µM; activity change, negative = inhibition: at the top concentration. From the text:
NIH Molecular Libraries Probe Production Network [MLPCN]
NIH Chemical Genomics Center [NCGC]
Assay Provider: Shyam Biswal, Johns Hopkins University
Nrf2 is a transcription factor that maintains cellular redox homoestasis and protects cells from xenobiotics. Nrf2 binds to the antioxidant response element (ARE) to induce gene expression of a broad spectrum of genes that encode for antioxidants. […] Finding a small molecule that act as an inhibitor of Nrf2 function would represent a novel therapeutic target that could lead to improvement in survival of patients undergoing chemo- and/or radio- therapy.
This is the Nrf2 activity measured in the luminescent read.
1. Shibata, T., et al., Genetic Alteration of Keap1 Confers Constitutive Nrf2 Activation and Resistance to Chemotherapy in Gallbladder Cancer. Gastroenterology, 2008.
2. Sjoblom, T., et al., The consensus coding sequences of human breast and colorectal cancers. Science, 2006. 314(5797): p. 268-74.
NCGC Assay Protocol Summary:
A concentration-response assay was performed with A549 ARE_Fluc cells which are suspended in 5% FBS OPTI-MEM. Five uL were dispensed into 1536-well white TC-treated plate using the Kalypsys dispenser to achieve a density of 5000 cells/well in all columns except column 1. The plate is incubated at 37deg C at 5% CO2 for 2 hours before 23 nL of compounds are added with the Kalypsys pin tool equipped with a 1,536-pin array containing 10-nL slotted pins (FP1S10, 0.457-mm diameter, 50.8 mm long; V&P Scientific). The control compounds Budesonide and Staurosporine are both added at a concentration of 2mM and Budesonide is also added as a 1:10 titration, starting at 200uM, to achieve dose-response. After an 18-24 hour incubation at 37deg C at 5% CO2, 5ul of medium is added to column 1. Afterwards 1ul of 5x of CellTiter-Fluor (Promega) is added to every well. The plate is then incubated at 37deg C at 5% CO2 for 30 minutes before they are read on the ViewLux (Perkin Elmer) for a fluorescent read Ex=405(10)/Em=525(10) for a 3 second exposure, 2x binning, and high gain. Then 3 uL of 3x BugLite is dispensed into all wells and the plate is incubated at ambient room temperature for 15 minutes. Afterwards another ViewLux read is performed using the clear filter to get a luminescent read with the settings of 40 second exposure, 2x binning, and high gain. Cytotoxicity is assessed through the first fluorescent read and then biochemical activity against Nrf2 is measured in the luminescent read.
Take `Cc1ccc(N(C)C(=O)Oc2cccc3ccc(C)nc23)cc1`: the “activity change, negative = inhibition” value is -14.6%. For `COC(=O)C1=C(c2ccc(F)cc2OCc2ccccc2)C[C@@H]2CC[C@H]1N2C(=O)NCc1ccc(Cl)cc1`, the Potency was 23.1 µM (active). `c1ccc(CCN2CCC3(CC2)OCCO3)cc1`: the “activity change, negative = inhibition” value is 1.07%. Regarding `c1cc2c(cc1CCNC1CCCCCC1)OCO2`, the “activity change, negative = inhibition” value is 9.17%. Take `NS(=O)(=O)c1ccc(CCNC(=O)c2ccc(Cl)c(S(=O)(=O)N3CCCCCC3)c2)cc1`: the Potency was 10.3 µM (active). Take `CN(C)CC1Oc2ccccc2OC1(O)c1ccccc1` (stereo not given): the Potency was 14.6 µM (active). `Cn1cc(C(=O)OCC(=O)N2CCCC2)c2ccccc21`: the “activity change, negative = inhibition” value is 5.8%. As for `COP(=O)(NS(=O)(=O)c1ccccc1)OC`, the “activity change, negative = inhibition” value was 0.416%. For `O=C(Nc1cccc(OC(=O)N2CCCCC2)c1)N1CCOCC1`, the Potency was 16.4 µM (active). Regarding `CC1C(=O)OC2CCN3CC=C(COC(=O)C(C)(O)C1(C)O)C23` (stereo not given), the “activity change, negative = inhibition” value was 4.37%.

`CCC(=NCCc1ccccc1)c1c(O)n(C2CCCCC2)c(=O)[nH]c1=O`: the Potency is 20.6 µM (active).

For `COC(=O)C1=C(c2ccc(F)cc2F)C[C@@H]2CC[C@H]1N2C(=O)NC1CC1`, the “activity change, negative = inhibition” value was 0.179%.

With `C=C(C)C1(CCCC)C(=O)NC(=S)NC1=O`, the “activity change, negative = inhibition” value was -1.08%. For the molecule `O=C(O)c1cc[c]([Sb](=[O])([OH])[OH])cc1[N+](=O)[O-]`, the “activity change, negative = inhibition” value was 13.5%.

Consider `COC1=C[C@@H]2[C@@H]3Cc4ccc(OC)c(O)c4[C@]2(CCN3C)CC1=O`, for which the “activity change, negative = inhibition” value was 3.67%. As to `CCCCC(=O)N/N=C/c1c(O)n(CCC2=CCCCC2)c(=O)[nH]c1=O`, the Potency was 18.4 µM (active). Turning to `COc1ccc(-c2nn(CCC#N)cc2C(=O)Nc2ccc(C(C)=O)cc2)cc1`, the “activity change, negative = inhibition” value is -8.88%. Turning to `CCC(=O)c1ccc(OCC(=O)N2CCN(CC(=O)Nc3ccc(C)cc3)CC2)cc1`, the “activity change, negative = inhibition” value was 0.865%.

In the case of `O=C(CCC(=O)N1C[C@H]2C[C@@H](C1)c1cccc(=O)n1C2)NCc1ccccc1C(F)(F)F`, the “activity change, negative = inhibition” value was -12.9%. On to `c1ccc(Cc2nn3c(Cn4cnc5ccccc54)nnc3s2)cc1`, for which the Potency is 23.1 µM (active). With `Cc1ccc(Cl)cc1N1CCN(C(=O)C2CCC(CNS(=O)(=O)c3cccs3)CC2)CC1` (stereo not given), the Potency is 10.3 µM (active).

With `COC(=O)C1=C(c2cc3ccccc3s2)C[C@@H]2CC[C@H]1N2C(=O)NC(C)C`, the “activity change, negative = inhibition” value was -24.6%. As for `CCCCC(=O)N/N=C/c1c(O)n(-c2ccccc2)c(=O)[nH]c1=O`, the “activity change, negative = inhibition” value is 5.34%. On to `COc1ccc2c(c1)[C@]13CCCCC1C(C2)N(C)CC3` (stereo not given in full), for which the “activity change, negative = inhibition” value was -3.89%. Regarding `CCC1(CC(C)c2ccccc2)C(=O)NC(=O)NC1=O` (stereo not given), the “activity change, negative = inhibition” value was -20.9%. Take `CCc1ccc(OCC(=O)N2CCN(CC(=O)Nc3ccccc3Cl)CC2)cc1`: the “activity change, negative = inhibition” value was 5.6%. Take `CC(C)Oc1cccc(C(=O)C2CCCN(C3CCOCC3)C2)c1` (stereo not given): the “activity change, negative = inhibition” value was -9.14%.

Consider `Cc1ccccc1NC(=O)COC(=O)c1cc(C)n(C2CC2)c1C`, for which the “activity change, negative = inhibition” value was 3.85%. On to `CC(=O)C1(O)CCC2C3CCC4=C(Cl)C(=O)CCC4(C)C3CCC21C` (stereo not given), for which the “activity change, negative = inhibition” value was -13.3%. On the same count and under the same terms, as for `COCc1cc(OC(=O)N(C)C)nc(-c2ccc(C)c(Cl)c2)n1`, the figure is -1.28%; as for `Cc1ccc(C(C)C)c(OCC(=O)N2CCN(CC(=O)N3CCOCC3)CC2)c1`, 8.39%; as for `CN1CCc2cc3c(cc2[C@H]1[C@@H]1OC(=O)c2c1ccc1c2OCO1)OCO3`, 6.77%. On the same count and under the same terms, then `COc1ccc(C2NCc3ccc4c(c3-n3cccc32)OCO4)cc1OC` (stereo not given), with -14.8%.

As to `CCCn1c(C(=O)c2ccccc2OC)nc2ccccc21`, the “activity change, negative = inhibition” value was 4.64%. Regarding `C[C@]12CCC3C(CC[C@H]4[C@H](O)[C@H](O)CC[C@]34C)C1CCC2=O` (stereo not given in full), the “activity change, negative = inhibition” value is -6.32%. As to `O=C1N=c2ccccc2=C/C1=C\c1c(O)[nH]c(=S)[nH]c1=O`, the “activity change, negative = inhibition” value is -14.9%. In the case of `CCN(CC)C(=O)Oc1ccc(NC(=O)N2CCOCC2)cc1`, the “activity change, negative = inhibition” value was -7.97%. Consider `O=c1[nH]c(=O)n(CCc2ccc(F)cc2)c(O)c1/C=N/N1CCCCC1`, for which the “activity change, negative = inhibition” value is -3.29%. For the molecule `COc1cccc(C(=O)Nc2ccc(-c3cc(C(F)(F)F)nn3-c3ccccc3)cc2)c1`, the Potency is 14.6 µM (active).

Take `COC(=O)C1=C(c2ccc(Cl)c(C(F)(F)F)c2)C[C@@H]2CC[C@H]1N2C(=O)NC(C)C`: the “activity change, negative = inhibition” value is -21.4%. With `COc1cc(Cn2c(N)c(C(=O)NCc3ccco3)c3nc4ccccc4nc32)cc(OC)c1OC`, the “activity change, negative = inhibition” value was -29.4%.

Regarding `CC12CCC(O)CC1CCC1C2CCC2(C)C(C(=O)CC(O)C(F)(F)F)CCC12` (stereo not given), the “activity change, negative = inhibition” value was -6.35%. As for `CCOC(=O)CC(SP1(=S)OCC2(CCCCO2)C(C2CCCCO2)O1)C(=O)OCC` (stereo not given), the “activity change, negative = inhibition” value is -7.98%. On the same count and under the same terms, then `O=P1(Oc2ccccc2)CC(O)C(O)C(COCc2ccccc2)O1` (stereo not given), with 9.74%. For the molecule `CC1([N+](=O)[O-])COP(=O)(Nc2ccc(F)cc2)OC1` (stereo not given), the “activity change, negative = inhibition” value was -6.18%.
